This note sets out measurements from PubChem BioAssay AID504332 (National Center for Advancing Translational Sciences (NCATS), 2011).

Screen size: about 350,000 compounds; about 31,000 (8.9%) were called active. Entries that show only a call come without a potency. Roughly 15% stayed inconclusive and do not appear here. Calls come from the whole dose curve; as a rule, active = well fitted inhibition curve with a large enough effect; inconclusive = small, poorly fitted or top-dose-only effect; inactive = no such curve, though single readings can be large or run the other way. For the sample, actives were picked, then their nearest neighbours and some compounds at random.
Potency is the fitted concentration of half-maximal effect.

Sequence of Histone-lysine N-methyltransferase EHMT2 (Homo sapiens) (Q96KQ7 913-1193 limits assumed): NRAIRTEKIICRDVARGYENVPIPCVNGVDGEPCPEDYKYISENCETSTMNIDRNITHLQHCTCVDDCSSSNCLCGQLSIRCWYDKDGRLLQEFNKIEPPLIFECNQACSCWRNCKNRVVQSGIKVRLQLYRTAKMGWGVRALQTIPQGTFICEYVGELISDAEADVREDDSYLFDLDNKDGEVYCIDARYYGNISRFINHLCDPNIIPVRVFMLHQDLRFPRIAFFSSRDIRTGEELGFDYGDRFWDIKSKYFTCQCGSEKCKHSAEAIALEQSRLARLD

This assay addresses Histone-lysine N-methyltransferase EHMT2 (Homo sapiens) (UniProt Q96KQ7). As to the kind of experiment: qHTS Assay for Inhibitors of Histone Lysine Methyltransferase G9a. Note: nearly all actives have a fitted effect of over 75% in size. Conditions: G9a H3K9 monomethylation, AlphaScreen, 2 h; series mostly up to 59 µM. The procedure, abridged: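 G9a (20 nM) was preincubated 15 min with compound, then reacted 2 h at room temperature with 500 nM biotin-H3K9 peptide and 20 µM SAM. Monomethyl-H3K9 detected by AlphaScreen using anti-H3K9me1 antibody.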
Consider `O=C(C1CCC(=O)N(C2CC2)C1)N1CCN(c2ccc(Cl)cc2)CC1` (stereo unspecified), for which the Potency result is “inactive”. As for `Cc1ccc(CN2CCC(CNC(=O)c3cnn(-c4ccccc4Cl)c3C3CCN(C(=O)OC(C)(C)C)CC3)CC2)cc1`, the Potency entry is “inactive”. As to `CC1(C)CC(CCC(=O)Nc2ccccc2Cl)C(=O)O1` (stereo unspecified), the Potency entry was “inactive”. The same measure, in the same setting: with `CCN(C(=O)COC(=O)c1c(C)nn(-c2ccccc2)c1Cl)c1c(N)n(Cc2ccccc2)c(=O)[nH]c1=O` the entry was “inactive”; with `Cn1nnnc1SCC(=O)NNC(=O)c1ccc(Br)cc1`, “inactive”. For `COc1cccc(C(=O)Nc2ccc(N3CCN(C(=O)c4ccco4)CC3)cc2)c1`, the Potency result was “inactive”.

On to `CC(Sc1nnc(C2CC2)n1C1CC1)C(=O)Nc1ccc(C(N)=O)cc1` (stereo unspecified), for which the activity, negative = inhibition was -5.65% [at 2.33 µM] (inactive). Take `COc1ccccc1N1CCN(C(CNC(=O)C(=O)NCc2ccc(C)cc2)c2cccnc2)CC1` (stereo unspecified): the Potency entry is “inactive”. Turning to `CCOc1ccccc1C(=O)NCC(c1ccc(N(C)C)cc1)N1CCCC1` (stereo unspecified), the activity, negative = inhibition is 2.29% [at 12.7 µM] (inactive). Take `O=C(NC(=S)Nc1ccc(S(=O)(=O)N2CCOCC2)cc1)c1ccccc1[N+](=O)[O-]`: the Potency is 39.8 µM (active). As for `CCOC(=O)N/N=C/c1cn(Cc2ccccc2Cl)c2ccccc12`, the Potency entry was “inactive”. With `CCOC(=O)c1ccccc1NC(=O)c1nn(-c2ccc(OC)c(Cl)c2)c(=O)c2c1c1ccccc1n2C`, the Potency entry is “inactive”. Take `O=C(CN1C(=O)COc2ccc(S(=O)(=O)N3CCOCC3)cc21)N1CCN(c2cccc(Cl)c2)CC1`: the Potency result is “inactive”. On to `CC1(c2ccc(Cl)cc2)NC(=O)N(CC(=O)c2ccc3c(c2)OCO3)C1=O` (stereo unspecified), for which the Potency result is “inactive”. As to `COc1cccc(CN2CCc3nc(SCC(=O)Nc4ccccc4)[nH]c(=O)c3C2)c1`, the Potency entry was “inactive”. As for `CC(C)c1ccc(NC(=O)C2CCN(c3nc(-c4ccc(C(C)C)cc4)no3)CC2)cc1`, the Potency result is “inactive”. As to `COc1ccc(-c2nc(CN3CCC(C(=O)NCc4ccccc4)CC3)c(C)o2)cc1OC`, the Potency entry is “inactive”. For the molecule `CCn1cc(C(=O)NCCCN2CCCCCC2)c(=O)c2cc(S(=O)(=O)N3CCc4ccccc4C3)ccc21`, the Potency is 31.6 µM (active). In the case of `CC(C)(C)OC(=O)N1CCC(c2c(C(=O)N3CCN(c4cccc(Cl)c4)CC3)cnn2-c2cccc(Cl)c2)CC1`, the Potency result was “inactive”. With `O=C(CSc1n[nH]c(-c2cccs2)n1)N1CCCCC1`, the activity, negative = inhibition was -2.34% [at 2.33 µM] (inactive). On to `COc1cc2c(cc1OC)C(c1cccc([N+](=O)[O-])c1)=NCC2`, for which the Potency result was “inactive”. On the same count and under the same terms, with `Cc1cccc(N2CC(C(=O)Nc3ccccc3N3CCCC3)CC2=O)c1C` (stereo unspecified) the figure was 70.8 µM (active); with `COc1ccc(C(=O)NCC2CCCN2S(=O)(=O)c2cccs2)cc1OC` (stereo unspecified), “inactive”. For the molecule `CC1CN(c2nc(-c3ccccc3)nnc2-c2ccccc2)CC(C)O1` (stereo unspecified), the Potency entry is “inactive”.

With `CCn1c(C(=O)Nc2cc(Cl)ccc2C)cc2sc(Cl)cc21`, the Potency entry is “inactive”. `COc1ccc(Cc2nnc(SCC(=O)N(c3ccccc3)C(C)C)n(N)c2=O)cc1`: the Potency result was “inactive”. Consider `COc1ccc(-c2cn3c(n2)sc2cc(C(=O)Nc4ccccc4F)ccc23)cc1`, for which the Potency entry was “inactive”. `CC1CCCN(C(=O)c2ccc3c(c2)C(=O)N(CCC2=CCCCC2)C3=O)C1` (stereo unspecified): the Potency is 39.8 µM (active). For `CCOC(=O)CCCN1CC(O)=C(c2nc3ccccc3s2)C1=N`, the Potency result was “inactive”.

In the case of `COc1ccc([N+](=O)[O-])cc1-c1nc2ccccc2nc1-c1ccccc1`, the activity, negative = inhibition is 7.8% [at 0.501 µM] (inactive).

As for `COc1ccccc1NC(=O)/C=C/C(=O)O`, the Potency entry was “inactive”.

As to `CCOC(=O)C1CCN(Cc2nnc(-c3cccc(Br)c3)o2)CC1`, the activity, negative = inhibition was -1.61% [at 102 µM] (inactive).

As for `COc1ccc([N+](=O)[O-])cc1C1NN=C(c2cccc3ccccc23)S1` (stereo unspecified), the Potency was 28.2 µM (active).

Turning to `Cc1cc(C(C)(C)C)cc(C)c1N`, the Potency result was “inactive”. On to `Cc1ccccc1NC(=O)CN1C(=O)C(C)(C)c2ccccc21`, for which the Potency result was “inactive”. For `Cc1ccc(C(=O)Nc2sc(Cc3ccc4c(c3)OCO4)c(C)c2C(N)=O)cc1`, the Potency is 50.1 µM (active). For `CCCCCCC(=O)N(O)C1CC(=O)N(c2ccccc2)C1=O` (stereo unspecified), the Potency was 0.794 µM (active). On the same count and under the same terms, with `COc1ccc(CN2CCCC(CNC(=O)c3ccc(F)cc3)C2)cc1OC` (stereo unspecified) the entry was “inactive”. For the molecule `CC[n+]1cc(C)ccc1/C=C/c1ccc(N(C)C)cc1`, the Potency was 6.31 µM (active).

With `Cn1nccc1C(=O)NC1CCCc2c1cnn2-c1ccc(F)cc1F` (stereo unspecified), the Potency is 79.4 µM (active). On the same count and under the same terms, with `O=C(COc1coc(CN2CCN(c3ccccc3)CC2)cc1=O)N1CCc2ccccc21` the entry was “inactive”; with `CCOc1ccccc1C(=O)NC1(C(F)(F)F)NC(=O)N(CCc2ccc(OC)c(OC)c2)C1=O` (stereo unspecified), “inactive”; with `CCOc1ccc(CNC(=O)CCc2c(C)nn(-c3ccc(N4CCCCC4)nn3)c2C)cc1`, “inactive”. The same measure, in the same setting: with `CCc1cccc(C)c1NC(=S)N(CCCN1CCN(C)CC1)Cc1cccs1` the entry was “inactive”; with `O=C(NCCCN1CCCC1=O)C(=O)NCC1OCCN1S(=O)(=O)c1ccc(Br)cc1` (stereo unspecified), “inactive”. Consider `CN(C)CCCn1c(-c2ccc(Cl)cc2)csc1=Nc1ccccc1`, for which the Potency was 12.6 µM (active).

As for `CCOc1cc(/C=C2\C(=N)N3N=C(C)SC3=NC2=O)ccc1OCCOc1ccccc1`, the Potency result is “inactive”. `CCCCC(CC)CNC(=O)CCCCn1c(=O)[nH]c2ccsc2c1=O` (stereo unspecified): the Potency entry is “inactive”. On to `COc1cc(OC)c(C(=O)NCc2ccc3c(c2)OCO3)cc1OC`, for which the Potency result is “inactive”. Turning to `Cc1c(NC(=O)C(C)Oc2cccc(Cl)c2)c(=O)n(-c2ccccc2)n1C` (stereo unspecified), the Potency result is “inactive”. `Cc1cc2c(=O)n(CC(=O)NCC(=O)Nc3ccc(C(C)C)cc3)cnc2s1`: the Potency result is “inactive”.

On to `COc1ccc(S(=O)(=O)N(C)CC(=O)N2CCCC2)cc1`, for which the Potency result was “inactive”. `CC(C)(C)c1ccc(C(=O)NCC(c2ccco2)S(=O)(=O)c2ccc(F)cc2)cc1` (stereo unspecified): the Potency result was “inactive”.

Consider `COc1ccc(C(=O)CC(=O)C(=O)Nc2cc([N+](=O)[O-])ccc2OC)cc1`, for which the activity, negative = inhibition is 13.4% [at 102 µM] (inactive). Turning to `Cc1ccccc1Cn1nc(C)c(NC(=O)c2cc(-c3ccc(F)cc3)on2)c1C`, the Potency result is “inactive”. Same read-out and setting: with `Cc1c(CCNC(=O)c2ccc(C(F)(F)F)cc2)sc2nc(-c3ccc(F)cc3)nn12` the entry was “inactive”; with `CNC(=S)NNC(=O)c1cccn(Cc2ccccc2)c1=O`, “inactive”; with `Fc1ccc(COc2cccc(-c3n[nH]c(=S)o3)c2)cc1`, 5.01 µM (active). On the same count and under the same terms, under `O=C(Cn1cnc2c(oc3ccccc32)c1=O)Nc1ccc(OC(F)(F)F)cc1` stands “inactive”.

For `CN1C(=O)c2[nH]nc(-c3ccc(F)cc3)c2C1c1ccccn1` (stereo unspecified), the Potency entry was “inactive”. On to `COc1ccc(C2=NN(C(=O)CSc3nnnn3C)C(c3ccco3)C2)cc1` (stereo unspecified), for which the Potency result was “inactive”.

`Cc1c(NC(=O)Nc2ccccc2)cccc1[N+](=O)[O-]`: the Potency entry was “inactive”. `O=C(Nc1ccc(Cl)cc1)N1CCc2[nH]c3ccccc3c2C1`: the Potency result was “inactive”.

For the molecule `Cc1ccc(-c2nnc3c4ccccc4c(C)nn23)cc1NC(=O)c1cccc(Br)c1`, the Potency entry is “inactive”. Take `COc1ccc2ccn(C)c2c1`: the activity, negative = inhibition was -0.398% [at 0.501 µM] (inactive). As for `Cc1cccc(-n2ncc(C(=O)N3CCC(C)CC3)c2C2CCN(C(=O)OC(C)(C)C)CC2)c1`, the Potency result is “inactive”. In the case of `CC(=O)c1cccc(NC(=O)c2cc(C)nn2-c2ccccc2)c1`, the Potency entry is “inactive”. `COc1ccc(S(=O)(=O)N2CCOCC2)cc1NC(=O)COc1ccccc1`: the Potency is 12.6 µM (active). Turning to `COCC1CCN(C(=O)C2CCC(=O)N(CC3CCCCC3)C2)CC1` (stereo unspecified), the Potency result is “inactive”. As for `COCc1[nH][nH]c(=O)c1C=Nc1ccc(F)cc1F`, the Potency is 20 µM (active). In the case of `CSc1ncccc1C(=O)Nc1ccc(C)cn1`, the activity, negative = inhibition was 36.7% [at 102 µM] (inactive). In the case of `FC(F)(F)c1nnc2sc(-c3ccco3)nn12`, the Potency entry is “inactive”. Same read-out and setting: under `Cc1cc(C)c(C#N)c(SCc2[nH]nc3c2C(c2ccccc2)C(C#N)=C(N)O3)n1` (stereo unspecified) stands “inactive”. `CCN(CC)c1ccc2oc(=O)c(C)nc2c1`: the Potency was 11.2 µM (active). In the case of `CNC(=O)c1c(NC(NC(=O)c2ccco2)C(=O)c2ccc(Cl)cc2)sc2c1CCCC2` (stereo unspecified), the Potency is 11.2 µM (active). The same measure, in the same setting: under `Cc1ccc(F)cc1NC(=O)c1cccc(N(C)C)c1` stands “inactive”; under `CCN(CC)CCOCCOc1ccc(Cl)c2ccccc12`, “inactive”. With `Cn1c(=O)n(C)c2cc(/C=N/NC(=O)c3cccc(Br)c3)ccc21`, the Potency entry is “inactive”. For `O=C(Nc1nnc(C2CC(=O)N(c3ccc(Cl)cc3)C2)s1)c1ccco1` (stereo unspecified), the Potency entry is “inactive”. Turning to `CN(Cc1ccccc1)C(=O)COc1ccccc1`, the Potency result was “inactive”.

As to `N/C(=N\OC(=O)N1c2ccccc2Sc2ccccc21)c1ccc(Br)cc1`, the Potency was 50.1 µM (active). The same measure, in the same setting: with `Cc1c(NC(=S)Nc2ccccc2)c(=O)n(-c2ccccc2)n1C` the entry was “inactive”. With `Cc1cccc(N2C(=O)SC(N(CC(=O)O)c3cccc(C)c3)C2=O)c1` (stereo unspecified), the Potency result was “inactive”. With `Cc1cccc(C)c1-n1c(C)cc(/C=C2\C(=O)NN(c3ccccc3)C2=O)c1C`, the Potency is 15.8 µM (active). The same measure, in the same setting: under `COc1cccc(CNCCSc2nnnn2C)c1OCc1ccccc1Cl` stands “inactive”; under `C/C(=C/c1ccccc1)C(=O)N1CCN(c2ccccc2)CC1`, “inactive”; under `Cc1ccc(-c2onc(C)c2C)cc1S(=O)(=O)Nc1ccccn1`, “inactive”.

With `CCOC(=O)C1CCN(C(=O)CSc2c3c(nc4ccc(Cl)cc24)CCCC3)CC1`, the Potency entry was “inactive”. On to `O=C1COc2ccc(S(=O)(=O)NCCc3ccc(Cl)cc3)cc2N1`, for which the activity, negative = inhibition is -10.7% [at 102 µM] (inactive). As to `COc1cc(NC(=S)NCc2ccc(S(N)(=O)=O)cc2)cc(OC)c1`, the Potency is 17.8 µM (active). With `O=S(=O)(Nc1ccc(-n2cnnn2)cc1)c1ccc(Cl)cc1`, the Potency result is “inactive”. Take `Cc1cc(C)nc(Nc2n[nH]c(-c3ccccc3N)n2)n1`: the Potency is 7.94 µM (active). Regarding `COc1cccc(CNC(=O)C2CCN(S(=O)(=O)c3ccc4c(ccn4C)c3)CC2)c1`, the Potency entry is “inactive”. Consider `COC(=O)Cn1cc(/C=C/[N+](=O)[O-])c2ccccc21`, for which the Potency is 39.8 µM (active). Same read-out and setting: with `Cc1ccc(S(=O)(=O)NCc2nc3nc(C)cc(C)n3n2)cc1` the entry was “inactive”; with `O=C(NCCCc1ccccc1)C(=O)c1c[nH]c2ccccc12`, “inactive”.
